Data taken from ChEMBL document CHEMBL4513216, “Probing the Open Global Health Chemical Diversity Library for Multistage-Active Starting Points for Next-Generation Antimalarials” (ACS Infect Dis, 2020).
Out of some 69,000 compounds screened, about 8,600 (12%) showed an effect of 50% or more. What follows is part of a selection rich in strong results, with near analogues and random picks from the rest.

These molecules were tested on Plasmodium berghei (assay: Screen against P. berghei liver stage (PbLuc), transformed with Luciferase, at 10uM). Settings: tested at 10 uM.
Assay type: functional, HepG2

Structure (SMILES) | INHIBITION [%]
CCOc1ccc(C2c3c(N)nc(SC)nc3N=C3COC(=O)C32)cc1 (configuration not stated) | -44.5
CC(C)CS(=O)(=O)CC(=O)NC1CCCCNC1=O (configuration not stated) | -79.1
Cc1nnc(CN2C[C@H](NC(=O)C3CCOCC3)[C@@H](C(C)C)C2)s1 | 90.2
COc1ccccc1CN(Cc1cccc(C)c1)C(=O)[C@@H](N)CC(=O)O | 11.8
O=C(N1CCCC1)N1CC[C@H]2[C@H]1CCN2c1ncccn1 | 19.8
CNc1nc(N2C[C@H](NC(=O)CCOC)[C@@H](C3CC3)C2)nc2c1CCC2 | 33.4
c1cnn(C2CN(c3ncnc4[nH]ccc34)C2)c1 | -4.73
Cc1cnn(C2CN(CC(=O)NCC(C)C)C2)c1 | 16.9
CNC(=O)CCc1cc(C)nc(C2CCN(CC(=O)N(C)C)CC2)c1 | 23.3
O=C(CCc1ccncc1)NCc1csc(Br)c1 | -6.14
Cc1nc(COC[C@@H]2CC[C@H]3NCC[C@H]3O2)cs1 | 55.6
CCc1cc(NCc2cccnc2N2CCCCC2)n2ncnc2n1 | 36.2
COc1cccc(Cn2cccc(C#N)c2=O)c1 | 41.4
Cc1nc2sccn2c1CNc1cc(C(=O)O)ccc1F | -15.7
Cc1c(C(=O)N2CCS(=O)(=O)CC2)nnn1-c1ccc2ncccc2c1 | 46.6
Cc1ccc2c(c1)OCCCC2NCc1nnc2n1CCCCC2 (configuration not stated) | -14.2
Cc1ccc(-c2noc(C3CCN3C(=O)c3cc[nH]n3)n2)s1 (configuration not stated) | 85
Cc1cnn(C2CCCN(C(=O)c3ccc(N(C)C)nn3)C2)c1 (configuration not stated) | 11.6
CN(C(=O)c1cc(Cl)c[nH]1)C1CCN(c2ccccn2)CC1 | 50.4
CCOC(C)C(=O)NCc1ccc(N(C)C)cc1 (configuration not stated) | -25.9
CNC(=O)c1cnc(C)nc1CCNC(=O)CCc1ccccc1 | -0.232
CCOCC1CN(Cc2cccnc2)Cc2nn(C)cc21 (configuration not stated) | -21.4

Structure (SMILES) | INHIBITION [%]
CN(Cc1noc(C2CC2)n1)C1CCN(CCc2cccs2)C1 (configuration not stated) | 43.2
CCC(CNS(=O)(=O)c1cccc(C(=O)OC)c1)N1CCCC1 (configuration not stated) | -39.2
COc1ccc2c(c1)OCC(Cc1cncc(N)c1)C2 (configuration not stated) | 61.1
Cc1nc(-c2ncc(C(=O)NCCNc3ncccc3C)c(O)n2)cs1 | 50.3
O=C(CO)N1CC[C@@H](N2CCN(c3ccccc3F)CC2)[C@H](O)C1 | 52.6
CC(C)c1ccc(NS(=O)(=O)C=c2[nH]c(=O)n3cccc3c2=O)cc1 | -26.1
Cc1ccc(CN2CCn3c(COc4cccnc4)cnc3C2C)o1 (configuration not stated) | 25.8
CS(=O)(=O)NCc1cnc2n1CCN(Cc1ccsc1)CC2 | 30.1
CCN(CC)C(=O)[C@@H]1C[C@@H](NC(=O)c2ccoc2)CN1C | 6.88
O=C(NCCC1CCN(CC(F)(F)F)CC1)C1CCOC1 (configuration not stated) | 26.1
CC(C(=O)N(C)C)N1CCc2onc(-c3cccc(F)c3)c2C1 (configuration not stated) | 40.9
COc1ncc(CN2C[C@@H]3C[C@@H](O)CN3C[C@@H]2Cc2ccccc2)cn1 | 33.8
Cn1cccc1C(=O)N1C[C@@H]2CC[C@H]1CN(Cc1cscn1)C2 | -9.39
CC(=O)c1cc(C(=O)N2Cc3ccccc3OC3(CCOCC3)C2)cs1 | -26.2
c1cc(CNCc2ccnc(N3CCOCC3)c2)c2c(c1)OCCCO2 | 26.4
c1ccc(OCC2CC3(CCN(c4ncccn4)CC3)CO2)nc1 (configuration not stated) | -34
Cc1ccc(C(=O)NCCCN(C(C)C)S(C)(=O)=O)c(=O)[nH]1 | -8.97
COc1ncccc1CN1Cc2nccn2CC(Cn2cccn2)C1 (configuration not stated) | 24.9
OC(CNCc1ccccc1C(F)(F)F)c1ccccc1 (configuration not stated) | 1.98
Cc1ccnc(C(Nc2nccc(-c3ccc(C)nc3C)n2)C2CC2)c1 (configuration not stated) | 41.3
COc1ccc(CN2C[C@H]3CC[C@@H](C2)N(S(C)(=O)=O)C3)cc1 | 15.7
Cc1nc(CNC(=O)Nc2c(C)n[nH]c2C)cs1 | 19.9

Structure (SMILES) | INHIBITION [%]
O=C(NCc1cnn2cccnc12)c1cccc(CC2CCNCC2)c1 | 77.7
CC(NC(=O)c1nc(=O)[nH][nH]1)c1ccc(OCC2CC2)c(F)c1 (configuration not stated) | 5.53
O=C1[C@H]2CN(C3CCOCC3)C[C@H]2CN1Cc1cccc(F)c1 | 1.48
CN(C)CCO[C@H]1CN(Cc2ccco2)[C@@H]2COC[C@H]12 | 30.3
CCOc1cc(C)nc(N2CCN(C(=O)c3cscn3)CC2)n1 | 15.3
Cc1ccc(NCc2ccc(C#N)cc2)cc1-n1cnnn1 | 14.3
CC(C)Nc1nc2c(c(NC3CC3)n1)CN(C(=O)c1ccnnc1)CC2 | 65.9
CC(=O)NCc1cc2n(n1)CCN(Cc1cccc(Cl)c1F)C2 | 10.7
COc1ccc(C(C)N2CCC(C(=O)NC3CC3)CC2)cc1Cl (configuration not stated) | 41.5
CC(C(N)=O)n1nc(-c2cccs2)cc(N)c1=O (configuration not stated) | 17.4
Cc1ccc(CN2CCn3c(CNS(C)(=O)=O)nnc3C2)s1 | 50.9
O=C(NCCc1cccs1)[C@]12COC[C@H]1CN(Cc1ccncc1)C2 | 54.8
COc1ccccc1CN(C)C(=O)C[S+]([O-])Cc1cc(C)on1 (configuration not stated) | 5.29
CC(=O)NCCc1cc(N2CCN(C(C)=O)CC2)nc(C2CC2)n1 | 43.8
O=C1NC2(CCN(C(=O)N3CCOCC3)CC2)CC1c1cccnc1 (configuration not stated) | 9.34
Cc1nc2c(C#N)cnn2c(C)c1CCC(=O)N(C)C1CC1 | 28.5
Cc1cnn(CC2CCCN2C(=O)c2ccc(F)cc2Cl)c1 (configuration not stated) | -81.1
O=C1C[C@H]2[C@@H](CCN2C(=O)Cc2ccsc2)N1Cc1cccnc1 | 62.9
CCOCc1ccccc1NC(=O)NCC(C)(O)c1cccs1 (configuration not stated) | 0.734
COc1ncnc(N)c1CNCCc1ccccc1 | 75.4
Cc1cnn(CCNCc2csc(-c3ccco3)n2)c1 | -4.9
CC(C)c1noc(CCCC(=O)NCCOc2ccccc2)n1 | 46.4

Structure (SMILES) | INHIBITION [%]
Cc1nn(CCC(=O)N(C)Cc2c(Cl)cnn2C)cc1Br | 18.3
CN(Cc1noc(C2CC2)n1)C1CCN(CCn2cccn2)C1 (configuration not stated) | -45.6
CCOCC1COCCC12CCN(C(=O)CCOC)CC2 (configuration not stated) | 8.67
CC(C)c1cc(C(=O)N2C[C@@H]3CC[C@H]2CN(Cc2ccccn2)C3)no1 | 41.8
O=C(NCC1CCCN1Cc1ccccc1)NCC1(O)CCC1 (configuration not stated) | 53.8
Cc1ccc(Cl)cc1NC(=O)C1CSc2ncc(C)c(=O)n2C1 (configuration not stated) | -34.5
CS(=O)(=O)c1cn[nH]c1C1CCCN(C(=O)CN2CCOCC2)C1 (configuration not stated) | 20.8
CCc1nnc(NC(=O)Cc2c(C)nc(C)[nH]c2=O)s1 | 13.75
COCC1CN(C(=O)c2ccccn2)Cc2nccn2C1 (configuration not stated) | 11.5
O=C(Nc1cccnc1N1CCSCC1)c1ccc2c(c1)OCO2 | 49.5
Cc1ccc(C(=O)N2C[C@@H]3OCCN(CCN4CCCC4)[C@@H]3C2)cn1 | 19.9
CC(C)n1cc(CN2CCCN(C(=O)COC3CCCC3)CC2)cn1 | 45.7
CCC1c2cccn2CCN1C(=O)c1cc(OC)nc(OC)n1 (configuration not stated) | 19.7
Cc1nc(-c2c(-c3ccccc3)ncn2CCCN2CCOCC2)c[nH]1 | 27.6
Cn1ccc(-c2cc(C(=O)N3CCC(O)CC3)c3ccccn23)n1 | 42.1
O=C(CSCC1CC1)N1CCCN(c2ccc(F)cc2)CC1 | 59.4
Cc1csc(Nc2nccnc2C2CCCN2CC(N)=O)n1 (configuration not stated) | -13.7
c1ccc(COC[C@@H]2CCC[C@]23CN(Cc2nccs2)CCO3)nc1 | 74.2
CN(Cc1ccc(F)cc1)CC1(O)CCN(C(=O)c2ccncc2)C1 (configuration not stated) | 27.8
CCN1CCCC(O)(c2nc(C)c(CCOc3ccc(F)cc3)s2)CC1 (configuration not stated) | 59.3
CC(C)Nc1nc(O)cc(C2CC(=O)N(Cc3ccccc3)C2)n1 (configuration not stated) | 18.3
CN(C)C(=O)N1C[C@H]2CC[C@@H](C1)N(Cc1nnc(-c3ccccc3)o1)C2 | -3.73

Structure (SMILES) | INHIBITION [%]
CC(=O)N1CCC2(CC1)CC(C(C)C)=NO2 | 25.1
c1ccc(OCCNC2=NCCCN2)cc1 | 77.9
O=C1CCCCN1CCCNCc1cnc(C2CCC2)s1 | 3.87
Cn1cc(CC2CC(=O)N(Cc3ccccc3OC(F)F)C2=O)cn1 (configuration not stated) | 33.1
CCOCC1CN(S(=O)(=O)N(C)C)Cc2cnn(C)c21 (configuration not stated) | 33.5
COc1ccc(CN2CCn3c(CNS(C)(=O)=O)nnc3C2)cc1 | 13.1
CS(=O)(=O)c1ccc(NC(=O)NC2(c3ccccc3)CCC2)cc1 | 36.7
OCCOc1cc(F)ccc1NCc1cccc(F)c1F | 54.5
Cc1cnc(C(=O)NCc2ccnc(N(C)C)c2)cn1 | 11.6
CCn1c(CN(C)Cc2cnc(C)s2)nc2cc(F)ccc21 | -2.09
COC(=O)N1CC(C)=C(C)CN1C(=O)Nc1ccc(Cl)c(Cl)c1 | -52.3
CC(=O)N1CCc2nc(N(C)C)nc(NCCc3ccccc3)c2CC1 | 79.7
Cc1ccccc1-c1cncc(C2CCN(C)CC2)n1 | 38.1
CC(Nc1cccc2c1OCCO2)C(=O)Nc1cccc(C#N)c1 (configuration not stated) | 8.12
Cn1cccc1C(=O)N1CCN(Cc2cccnc2)c2ncccc2C1 | 10.5
Cc1nn(C)c(Cl)c1C(=O)NCc1cccnc1N1CCOCC1 | -13
CC[C@@H](C)[C@@H](N)C(=O)Nc1cccc(-c2cnc(N(C)C)nc2)c1 | 76.8
CC(C)c1noc(CS(=O)(=O)CC(=O)NCCOc2ccccc2)n1 | 61.5
CCc1nccn1CC(=O)N1CCN(C2CCc3ccccc3C2)CC1 (configuration not stated) | 57.9
